Bioassay records: PubChem, The Scripps Research Institute Molecular Screening Center
PME-1 primary: PME-1 (human) inhibition | Q9Y570 | recombinant PME-1, FP-Rh probe fluorescence polarization | inhibition, % at 5.9 µM | hit rate 0.53% among 320,000;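 active means inhibition above the campaign mean of all compounds plus 3 SD, cut at about 26% in these data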;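 further: competitive labeling of PME-1 active site by serine hydrolase directed probe; 0% = PME-1 with DMSO and 100% = wells lacking PME-1 enzyme; inhibitors block probe labeling so polarization falls and inhibition rises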
GSTO1 inh: counter-screen for RBBP9 inhibitors: inhibitors of human GSTO1; AID 1974; inhibition, % at 5.96 µM; P78417; recombinant GSTO1, activity-based probe fluorescence polarization; hit rate 1.1% among 300,000;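 active means inhibition above the campaign mean inhibition plus 3 SD, cut at about 35% in these data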;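 further: 0% = GSTO1-1 with DMSO and 100% = wells lacking GSTO1-1 enzyme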
LYPLA1 counter: blocks human lysophospholipase 1, a PME1 counter-screen | O75608 | recombinant LYPLA1, FP-Rh probe fluorescence polarization | inhibition, % at 5.9 µM | hit rate 0.16% among 320,000 | AID 2174;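 active means inhibition above the mean of all tested compounds plus 3 SD, set per campaign, cut at about 14% in these data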;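 further: inhibitors block serine hydrolase probe labeling of LYPLA1 so polarization falls; 0% = enzyme with DMSO and 100% = wells lacking LYPLA1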
Target sequence (O75608 whole entry, looked up): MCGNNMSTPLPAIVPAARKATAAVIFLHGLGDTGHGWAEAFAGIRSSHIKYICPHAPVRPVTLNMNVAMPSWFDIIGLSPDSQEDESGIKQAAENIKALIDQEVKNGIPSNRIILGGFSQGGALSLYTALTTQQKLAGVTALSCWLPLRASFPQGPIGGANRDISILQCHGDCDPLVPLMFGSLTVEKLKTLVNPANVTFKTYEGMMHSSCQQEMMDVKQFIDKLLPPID
PAD4 FP inh: inhibitors of human PAD4. inhibition, % at 6.36 µM. hit rate 0.41% among 330,000. AID 485272. recombinant PAD4, RCA probe fluorescence polarization. Q9UM07;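 active means percent inhibition above a cutoff equal to the mean of all tested compounds plus 3 SD, cut at about 15% in these data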;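 further: 0% = PAD4 with RCA probe and DMSO and 100% = probe without PAD4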
Fam108B counter: Fam108B inhibition, counter-screen for RBBP9 inhibitors; recombinant Fam108B, FP-Rh probe fluorescence polarization; inhibition, % at 9.51 µM; hit rate 0.33% among 300,000;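 active means inhibition above the screen mean inhibition plus 3 SD, computed separately per campaign, cut at about 18% in these data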;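 further: inhibitors lower polarization as less probe binds the enzyme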
LYPLA2 counter: counter-screen for PME1 inhibitors: inhibitors of human LYPLA2 | recombinant LYPLA2, FP-Rh probe fluorescence polarization | hit rate 0.38% among 320,000 | inhibition, % at 5.9 µM;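 active means inhibition above the screen-wide mean plus 3 SD, limit set per campaign, cut at about 26% in these data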;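 further: 0% = LYPLA2 with DMSO and 100% = wells lacking LYPLA2 enzyme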
Target sequence (O95372 whole entry, looked up): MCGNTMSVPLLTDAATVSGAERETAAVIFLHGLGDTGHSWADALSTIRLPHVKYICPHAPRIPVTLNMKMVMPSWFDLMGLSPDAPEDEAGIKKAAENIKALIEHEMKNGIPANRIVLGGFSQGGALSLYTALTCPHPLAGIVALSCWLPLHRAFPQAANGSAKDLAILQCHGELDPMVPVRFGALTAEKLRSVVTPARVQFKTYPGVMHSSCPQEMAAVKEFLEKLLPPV
Fam108b confirm: Fam108b (mouse) hydrolase inhibition, confirmation assay; inhibition, % at 9.51 µM; shares compounds with Fam108B counter; hit rate 44% among 930; recombinant Fam108b, FP-Rh probe fluorescence polarization;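 active means inhibition above a limit from the primary screen, the mean over all compounds plus 3 SD, cut at about 19% in these data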;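 further: 0% = median of active Fam108b wells and 100% = catalytically dead S170A mutant; inhibitors free the probe so polarization falls as inhibition rises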
Fam108b inh: mouse ABHD17B inhibition; recombinant Fam108b, gel-based ABPP, fluorophosphonate probe; hit rate 44% among 260; shares compounds with Fam108B counter; AID 588649; inhibition, % at 20 µM; in the data active means inhibition above about 40%
GSTO1 inh conf: GSTO1 (human) inhibition, confirmation; shares compounds with GSTO1 inh; recombinant GSTO1, probe fluorescence polarization; inhibition, % at 5.96 µM; hit rate 54% among 2,400;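 active means inhibition above the primary screen's cutoff, its mean inhibition plus 3 SD, cut at about 35% in these data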;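 further: loss of polarization as inhibitors block binding of rhodamine sulfonate ester activity probe; 0% = GSTO1 with DMSO and 100% = wells lacking GSTO1 enzyme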
LYPLA1 conf: LYPLA1 (human) inhibition, confirmation counter-screen; AID 2233; inhibition, % at 5.9 µM; hit rate 69% among 480; shares compounds with LYPLA1 counter; recombinant LYPLA1, FP-Rh probe fluorescence polarization;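 active means mean inhibition across replicates above the hit cutoff set in the primary screen, cut at about 15% in these data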;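 further: loss of FP-Rh probe labeling of LYPLA1 seen as lower polarization; 0% = LYPLA1 with DMSO and 100% = wells lacking LYPLA1 enzyme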
LYPLA2 confirm: counter-screen for PME1 inhibitors: confirmation of human LYPLA2 inhibitors; shares compounds with LYPLA2 counter; recombinant LYPLA2, FP-Rh probe fluorescence polarization; hit rate 72% among 1,100; inhibition, % at 5.9 µM;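 active means mean inhibition across replicates above the hit cutoff set in the primary screen, cut at about 26% in these data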;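 further: blocked labeling of the enzyme by serine hydrolase FP-Rh probe lowers polarization; 0% = enzyme with DMSO and 100% = wells lacking LYPLA2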
PAD4 FP conf: confirmation of human PAD4 inhibitors; hit rate 28% among 1,200; shares compounds with PAD4 FP inh; inhibition, % at 6.36 µM; recombinant PAD4, RCA probe fluorescence polarization; AID 488796;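 active means mean inhibition across replicates above the hit cutoff set by the earlier primary screen, cut at about 15% in these data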;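 further: inhibitors block active-site labeling by the probe so polarization falls; 0% = PAD4 with probe and DMSO and 100% = probe without PAD4 enzyme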
Numbers without * were called inactive; x = no result given. This is a sample that favours compounds with a hit; in the whole collection about 1.7% have one here.

SMILES | PME-1 primary | GSTO1 inh | LYPLA1 counter | PAD4 FP inh | Fam108B counter | LYPLA2 counter | Fam108b confirm | GSTO1 inh conf | LYPLA1 conf | LYPLA2 confirm | PAD4 FP conf | others
CC(CC(C)C(=O)Nc1ccccc1C(C)(C)C)C(=O)O (centres undefined) | -4 | -1 | 0 | -3 | -2 | -3 | x | x | x | x | x
CCOc1cc(C(=O)OCc2ccc(C(=O)OC)o2)cc(Br)c1OC | 5 | 4 | 1 | 0 | 2 | 4 | x | x | x | x | x
CC(NC(=O)Cc1ccccc1)C1COc2ccccc2O1 (centres undefined) | 1 | 3 | 2 | 3 | 125* | 5 | -1 | x | x | x | x
C=CCn1c(Cc2ccc(OC)cc2)nnc1SCC(=O)NCCc1ccccc1 | 0 | 6 | 2 | 2 | 1 | 3 | x | x | x | x | x
CCc1ccc(OC(=O)c2cccnc2)cc1 | 6 | -2 | 0 | 4 | 2 | -2 | x | x | x | x | x
COc1ccc2c(c1)oc(=O)c1cc(OC)ccc12 | -4 | -10 | 2 | -8 | -12 | -3 | x | x | x | x | x
O=C1C=C(N2CCOCC2)c2ccccc2C1=O | 28* | 90* | 43* | 60* | 58* | 68* | 66* | 99* | 50* | 79* | 66* | Fam108b inh=20
Cc1[nH]c2c(C)cccc2c1CC(=O)O | 1 | -2 | -1 | -4 | 2 | -8 | x | x | x | x | x
CCCCCCCCOc1ccc(C2OC34CCCCC3C(C#N)(C#N)C2(C#N)C(=N)O4)cc1 (centres undefined) | 20 | 14 | 17* | 16* | 19* | 26* | -5 | x | 14* | 8 | 9
COc1ccc2nc(-c3ccccc3)[nH]c2c1 | -1 | -8 | 0 | 0 | -1 | -1 | x | x | x | x | x
CN1C(=O)NC(c2ccccc2[N+](=O)[O-])C2=C1CCCC2=O (centres undefined) | 84* | 71* | 73* | 102* | 68* | 94* | 24* | 38* | 28* | 74* | 62*
Cc1cc(O)ccc1N=Cc1c(C(F)(F)F)[nH][nH]c1=O | 89* | 94* | 71* | 98* | 31* | 86* | 0 | x | 5 | 6 | 2
COc1cccc2c1C(=O)c1c(O)c3c(c(O)c1C2=O)C[C@@](O)(C(=O)CO)C[C@@H]3O[C@H]1C[C@H](N)[C@H](O)[C@H](C)O1 | 48* | 45* | 59* | 58* | 32* | 43* | 34* | 32 | 52* | 27* | 68* | Fam108b inh=65*
O=C(O)CN1C(=O)/C(=C\c2ccccc2OCc2ccc(F)cc2)SC1=S | 5 | -6 | 1 | -2 | 4 | 1 | x | x | x | x | x
Cc1nc2ccccc2n2c(O)c(CC(=O)O)cc12 | 22 | 14 | 12 | 75* | 18* | 27* | 11 | x | x | 10 | 39*
CCOC(=O)C1=C(COC(=O)CNC(=O)c2ccc(Cl)cc2Cl)NC(=O)NC1C (centres undefined) | 6 | -2 | 1 | 3 | 3 | -3 | x | x | x | x | x
Cc1ccnc(NC(=O)Nc2ccc(F)cc2)c1 | -1 | -1 | -2 | 4 | -2 | -8 | x | x | x | x | x
COC(=O)c1c(Cl)c2n3ccccc3c(C)c(-c3ccccc3)c-2c1C(=O)OC | 16 | 29 | 16* | 16* | 19* | 20 | 10 | x | 4 | x | 6
CCCOc1ccc(/C(CC)=N/NC(=O)C2(C)CC2(Br)Br)cc1 (centres undefined) | 25 | 9 | 17* | 12 | 41* | 28* | 3 | x | 3 | x | x
